# Assay results taken from ChEMBL document CHEMBL3433997, “St. Jude Leishmania screening dataset” (2016).
# Molecular target: Glucose transporter (Leishmania mexicana) (UniProt O61059)
# Assay: ST_JUDE_LEISH: Cytotoxicity at 2uM final concentration against transgenic Leishmania Mexicana promastigotes LmGT2 that are glucose transport deficient and complemented with the L. Mexicana glucose transporter 2. Activity is measured by DNA content using SYBR green in vitro
# Format: functional
row,SMILES,inhibition
1,Nc1ncc(-c2cccc(F)c2)cc1-c1nc2cc(F)ccc2[nH]1,6.56%
2,Cc1cc(F)ccc1C1CCN(CCCCNC(=O)c2ccc(NC(=O)c3ccc(Cl)cc3)cc2)CC1,0.87%
3,CCCc1cc(Cc2cnc(N)nc2N)cc(CCC)c1OCCCCC(=O)OC,0.33%
4,COc1cc(CN/C(=N/c2ccc(-c3ccccc3)cc2)Nc2ccc(C#N)cc2O)cc(OC)c1,0.77%
5,COc1cccc2cc(C(=O)N[C@@H](CC(C)C)C(=O)N[C@H](C=NNC(=O)OC(C)(C)C)Cc3ccccc3)oc12,4.09%
6,COc1cccc(CCN(Cc2ccccc2-c2ccc(CNC3CC(C)(C)NC(C)(C)C3)cc2)C(=O)NC2CCCCC2)c1,2.67%
7,O=C(NC1CCCCN(Cc2ccccc2O)C1)c1ccc(Cl)c(Cl)c1 (stereo not given),3.76%
8,Cc1cccc2nc(-c3cccc(-c4cccc(CNCCN5CCNCC5)c4)c3)[nH]c12,0.48%
9,Cc1c(CNCCCNc2nc3ccccc3[nH]2)[nH]c2cc(Cl)cc(Cl)c12,41.6%
10,COCCNCC(O)Cn1c2ccc(Cl)cc2c2cc(Cl)ccc21 (stereo not given),-0.53%
11,Cc1ccccc1C(O)CNc1ccnc(Nc2cccc(C#N)c2)n1 (stereo not given),0.24%
12,CC(C)NCC(=O)Nc1cccc(C(=O)Nc2cccc(C(F)(F)F)c2)c1,-1.8%
13,O=C(/C=C/c1ccc(Cl)cc1)NCCCCCN1CCCC(C(=O)Nc2ccc(Cl)cc2)C1 (stereo not given),3.7%
14,N#Cc1cccc(CN2CCCN(Cc3cccc(C(=O)Nc4ccc(Cl)cc4)c3)CC2)c1,0.64%
15,FC(F)(F)c1cccc(Nc2nc3ccccc3nc2Nc2cccc(C(F)(F)F)c2)c1,0.85%
